Data on eight compounds can be found in PubChem BioAssay (NCI).

The panel holds about 83,000 compounds, 20% with a hit somewhere; the sample as a whole holds those more often.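 Interpretation: 100, growth as untreated; towards 0, rising growth inhibition; 0, no net growth; 0 to -100, cell death. Compounds scoring below 10 were considered active.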 Values without a mark were called inactive. Active and inactive are the calls of the source.

Holding throughout (assay): NCI-60 one-dose screen, 48 h (100 = growth as untreated, 0 = no growth, -100 = all killed)
The test system of assay [1] is HCT-15 colon. To be noted: 10 µM unless noted.
Assay [2] has as its system HT29 colon. To be noted: 10 µM unless noted.
Assay [3] deals with SNB-75 CNS. To be noted: 10 µM unless noted.
The subject of assay [4] is SNB-19 CNS. To be noted: 10 µM unless noted.
Assay [5] has as its system U251 CNS. To be noted: 10 µM unless noted.
The test system of assay [6] is PC-3 prostate. To be noted: 10 µM unless noted.
Assay [7] relates to SK-MEL-5 melanoma. To be noted: 10 µM unless noted.
For assay [8], the system named is UACC-62 melanoma. To be noted: 10 µM unless noted.
The test system of assay [9] is LOX IMVI melanoma. To be noted: 10 µM unless noted.
The test system of assay [10] is SK-MEL-28 melanoma. To be noted: 10 µM unless noted.
Assay [11] has as its system SK-MEL-2 melanoma. To be noted: 10 µM unless noted.
In assay [12] the test system is SN12C renal. To be noted: 10 µM unless noted.
In assay [13] the test system is UO-31 renal. To be noted: 10 µM unless noted.
In assay [14] the test system is TK-10 renal. To be noted: 10 µM unless noted.
Assay [15] has as its system ACHN renal. To be noted: 10 µM unless noted.
Assay [16] deals with CAKI-1 renal. To be noted: 10 µM unless noted.
Assay [17] concerns A498 renal. To be noted: 10 µM unless noted.
The test system of assay [18] is CCRF-CEM leukemia. To be noted: 10 µM.
Assay [19] deals with MOLT-4 leukemia. To be noted: 10 µM unless noted.

As to `O=C(NCCNCCO)c1cc([N+](=O)[O-])cc([N+](=O)[O-])c1O`, the growth in [1] is 106%; in assay [2], 104%; in [3], 102%; in assay [4], 102%; in [5], 99.3%; in [6] it was 99.7%. In addition, the growth is 103% in [7]; 101% in [8]; 99.1% in assay [9]; 106% in [10]; 117% in assay [11]; 96.1% in assay [12]. The growth in [13] was 95.9%; in [14] it was 101%; in [15] it was 107%; in assay [16], 100%; in assay [17], 106%; in assay [18], 94.3%. Further, in [19], the growth is 102%.

Consider `CC#Cc1nc(Nc2cc(C)[nH]n2)c2ccccc2n1`, for which the growth in assay [1] is -0.521% [100 µM] (active); in [2], 2.45% [100 µM] (active); in [3], -14.3% [100 µM] (active); in assay [4], 43% [100 µM]; in assay [5] it was -25.5% [100 µM] (active); in assay [6], -28.8% [100 µM] (active). Also, the growth was -71.9% [100 µM] (active) in assay [7]; -84.1% [100 µM] (active) in [8]; -58.5% [100 µM] (active) in assay [9]; 40.5% [100 µM] in assay [10]; -51.2% [100 µM] (active) in assay [11]; -0.924% [100 µM] (active) in assay [12]. The growth was -6.22% [100 µM] (active) in assay [13]; 3.15% [100 µM] (active) in assay [14]; 3.22% [100 µM] (active) in assay [15]; -33.2% [100 µM] (active) in assay [16]; -94% [100 µM] (active) in assay [17]; -43.3% [100 µM] (active) in [19].

Take `CCCCCCCCCCCCCCCCCC(=O)Nc1ccc(O)cc1`: the growth was 110% in [1]; 96.7% in [2]; 72% in assay [3]; 118% in assay [4]; 93.4% in assay [5]; 66.6% in [6]. Besides, the growth in assay [7] is 105%; in assay [8], 102%; in assay [9], 96.9%; in assay [10], 103%; in [11], 83.1%; in [12], 75.7%. The growth in [13] was 52.5%; in [14] it was 85.3%; in assay [15] it was 104%; in assay [16] it was 95.1%; in assay [17], 109%; in assay [19], 26.7%.

For the compound `CCN(CC)CCCC(C)Nc1c(C)cnc2cc(Cl)c(C)cc12` (stereo not drawn), the growth in [1] is 86.8%; in assay [2], 40%; in assay [3], 95.5%; in [4] it was 99.9%; in assay [5] it was 84.7%; in [6], 87.8%. Further, the growth is 90.2% in [7]; 109% in assay [8]; 81.2% in assay [9]; 85.4% in assay [10]; 117% in assay [11]; 94.5% in [12]. The growth was 66.8% in assay [13]; 90.5% in assay [14]; 94% in assay [15]; 80.6% in assay [16]; 83.2% in assay [17]; 62.2% in assay [18]. For the same compound, the growth in assay [19] is 62.7%.

Consider `O=C1C=C(OCC=C(C(F)(F)F)C(F)(F)F)c2ccccc2C1=O`, for which the growth in assay [1] is 11%; in assay [2], 6.37% (active); in [3], 66.6%; in [4], 61%; in assay [5], 39.7%; in assay [6], -19% (active). The growth in [7] is 33.5%; in assay [8] it was 63.7%; in assay [9], -62.4% (active); in assay [10] it was -17.5% (active); in [11], 12.4%; in assay [12], -15.1% (active). The growth in assay [13] is 49.9%; in assay [14], 53.5%; in assay [15], 1.45% (active); in assay [16] it was 4.75% (active); in [17] it was 80.9%; in [18] it was -33.9% (active). Besides, the growth in assay [19] was -36.9% (active).

Take `COc1ccc(/C=C/C(=O)/C=C/c2cc3ccccc3[nH]c2=O)cc1`: the growth was 75.3% in assay [1]; 3.66% (active) in assay [2]; 61.6% in assay [3]; 79.6% in [4]; 13.7% in assay [5]; 52.4% in [6]. The growth in assay [7] is 86.7%; in assay [8], 53.5%; in assay [9] it was -21% (active); in [10], 79.6%; in assay [11], 95.9%; in [12] it was 66.5%. Besides, the growth in [13] was 94.4%; in assay [14], 118%; in assay [15], 84.1%; in assay [16], 98.2%; in assay [17], 100%; in assay [18] it was 8.49% (active). Moreover, the growth in assay [19] is 19.4%.

Turning to `CSCc1ncc(-c2ccc(C(F)(F)F)cc2)c(NC2CCCCCC2)n1`, the growth in assay [1] is 64.9% [25 µM]; in assay [2] it was 64.9% [25 µM]; in assay [3], 71.6% [25 µM]; in assay [4] it was 73.1% [25 µM]; in [5], 68.5% [25 µM]; in [6] it was -5.89% [25 µM] (active). The growth in assay [7] is 78.6% [25 µM]; in assay [8], 70.2% [25 µM]; in [9], 82.7% [25 µM]; in assay [10] it was 95.6% [25 µM]; in [11], 57.5% [25 µM]; in assay [12], 83.2% [25 µM]. Also, the growth is 51.9% [25 µM] in assay [13]; 97% [25 µM] in assay [14]; 77.9% [25 µM] in assay [15]; 25.1% [25 µM] in assay [16]; 60.8% [25 µM] in [17]; 23% [25 µM] in assay [19].

In the case of `C=CCC(CCC(CC=C)C(=O)OCC)C(=O)OCC` (stereo not drawn), the growth in assay [1] was 105%; in assay [2] it was 102%; in [3] it was 77.8%; in assay [4], 96.2%; in [5], 102%; in [6] it was 97.9%. Besides, the growth is 108% in [7]; 101% in assay [8]; 92.1% in assay [9]; 91.1% in [10]; 106% in [11]; 100% in assay [12]. Further, the growth is 88.5% in [13]; 91.6% in [14]; 108% in assay [15]; 103% in assay [16]; 120% in assay [17]; 104% in assay [19].
